In the library only some 3.4% were active in any assay of this set; here they are far more common.
MITF primary: inhibitors of human MITF | O75030 | AlphaScreen MITF homodimerization, bead proximity signal | inhibition, % at 2.6 µM | actives 0.91% (n = 650,000) | AID 1259374; in the data active means inhibition above about 50%
FBW7 activator: human FBW7 E3 ligase activation, primary screen; AlphaScreen FBW7–phospho-cyclin E peptide binding, activator screen; normalized activity (activation), % at 26.1 µM; actives 0.13% (n = 650,000); in the data active means normalized activity above about 1.9%;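 further: purified mutant Fbw7 with reduced substrate affinity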
TEAD-YAP inh: TEAD-YAP interaction inhibition | HEK-TIYL cells, TEAD-Gal4/YAP UAS-luciferase luminescence | inhibition, % at 9.12 µM | actives 1.4% (n = 640,000) | AID 1259422; in the data active means inhibition above about 32%
GPR151 ag: activators of human GPR151; Q8TDV0; PathHunter beta-arrestin GPR151 cells, luminescence; activation, % at 11.2 µM; actives 1% (n = 650,000); AID 1508602; in the data active means activation above about 4.9%
Target sequence (Q8TDV0 whole entry, looked up): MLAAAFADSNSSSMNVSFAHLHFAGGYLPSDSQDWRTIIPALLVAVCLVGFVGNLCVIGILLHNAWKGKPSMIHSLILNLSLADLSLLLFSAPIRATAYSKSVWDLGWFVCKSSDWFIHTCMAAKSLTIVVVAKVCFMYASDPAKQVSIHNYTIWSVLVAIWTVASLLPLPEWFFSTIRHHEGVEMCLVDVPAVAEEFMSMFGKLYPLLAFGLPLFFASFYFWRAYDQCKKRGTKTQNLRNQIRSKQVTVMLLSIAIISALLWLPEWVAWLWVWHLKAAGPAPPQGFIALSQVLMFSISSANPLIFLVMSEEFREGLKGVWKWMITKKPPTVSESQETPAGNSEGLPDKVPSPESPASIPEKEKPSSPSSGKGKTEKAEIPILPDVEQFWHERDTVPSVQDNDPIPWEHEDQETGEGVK
GPR151 confirm: confirmation of human GPR151 activators | shares compounds with GPR151 ag | GPR151 PathHunter beta-arrestin cells, luminescence, 90 min; % of EA-reagent control over plate median | activation, % at 11.2 µM | 6,700 tested, under 10 active | AID 1508609;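 active means mean percent activation across replicates above the confirmation screen cutoff of 4.91%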
GPR119 counter: counter-screen for GPR151 activators: effect on human GPR119 | shares compounds with GPR151 ag | GPR119 PathHunter beta-arrestin cells, luminescence, 90 min; 0 = compound-well median, 100 = enzyme-acceptor control | activation, % at 11.2 µM | actives 0.3% (n = 6,700) | AID 1508611;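 active means mean percent activation in the counterscreen above 29.09%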;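 further: counterscreen on off-target GPR119 to flag nonselective hits from the GPR151 activator screen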
A number is an active result.

How did COc1ccc(C(=O)OCc2cccc([N+](=O)[O-])c2)cc1 do in these assays?
MITF primary: inactive; FBW7 activator: inactive; TEAD-YAP inh: inactive; GPR151 ag: inactive

What do the screens show for `CC1(C(=O)O)C2C=CC3(CN(c4ccccc4)C(=O)C31)O2` (centres undefined)?
MITF primary: inactive; FBW7 activator: inactive; TEAD-YAP inh: inactive; GPR151 ag: 8.1; GPR151 confirm: inactive; GPR119 counter: inactive

What do the screens show for `COc1ccc(C)cc1NC(=O)c1cnc(N2CCN(c3ncccn3)CC2)c2ccccc12`?
MITF primary: inactive; FBW7 activator: inactive; TEAD-YAP inh: inactive; GPR151 ag: inactive

Results for CCc1nn(CC(=O)NCCN2CCN(C)CC2)c(=O)c2cc3sccc3n12 ?
MITF primary: inactive; FBW7 activator: inactive; TEAD-YAP inh: inactive; GPR151 ag: inactive

How did c1ccc2c(CN3CCOCC3)cccc2c1 do in these assays?
MITF primary: inactive; FBW7 activator: inactive; TEAD-YAP inh: inactive; GPR151 ag: inactive

What do the screens show for `CCN1C(=O)C(CC(=O)Nc2ccc(OC)cc2)N(Cc2cccs2)C1=S` (centres undefined)?
MITF primary: inactive; FBW7 activator: inactive; TEAD-YAP inh: inactive; GPR151 ag: 5.9; GPR151 confirm: inactive; GPR119 counter: inactive

How did CC(NC(=O)C1CC1)C(c1cccs1)N1CCN(c2ccccc2)CC1 (centres undefined) do in these assays?
MITF primary: inactive; FBW7 activator: inactive; TEAD-YAP inh: inactive; GPR151 ag: 5.7; GPR151 confirm: inactive; GPR119 counter: inactive

How did NC(=O)C1CCN(C(=O)Cc2ccc(Cl)cc2Cl)CC1 do in these assays?
MITF primary: inactive; FBW7 activator: inactive; TEAD-YAP inh: inactive; GPR151 ag: inactive

What do the screens show for `COc1cccc(Nc2nnc(-c3cc4ccc(O)cc4oc3=O)s2)c1`?
MITF primary: inactive; FBW7 activator: inactive; TEAD-YAP inh: inactive; GPR151 ag: 5.8; GPR151 confirm: inactive; GPR119 counter: inactive

How did COc1ccc(Cn2c(CCC(=O)Nc3ccc(OC)cc3)nc3cccnc32)cc1 do in these assays?
MITF primary: inactive; FBW7 activator: inactive; TEAD-YAP inh: inactive; GPR151 ag: inactive

What do the screens show for `C=CCNc1nc(Cl)nc(NCCC2=CCCCC2)n1`?
MITF primary: inactive; FBW7 activator: inactive; TEAD-YAP inh: inactive; GPR151 ag: 5.1; GPR151 confirm: inactive; GPR119 counter: inactive

What do the screens show for `Clc1ccccc1/C=N/Nc1nncc(-c2ccccc2)n1`?
MITF primary: inactive; FBW7 activator: inactive; TEAD-YAP inh: inactive; GPR151 ag: 6.2; GPR151 confirm: inactive; GPR119 counter: inactive

Results for CCN(CC)C(=O)Cn1c(=O)n(-c2ccc(C)cc2)c(=O)c2oc3ccccc3c21 ?
MITF primary: inactive; FBW7 activator: inactive; TEAD-YAP inh: inactive; GPR151 ag: 5.2; GPR151 confirm: inactive; GPR119 counter: inactive

How did Cc1sc(NC(=O)CN(C(=O)Nc2ccccc2F)C2CCCCC2)c(C(N)=O)c1C do in these assays?
MITF primary: inactive; FBW7 activator: inactive; TEAD-YAP inh: inactive; GPR151 ag: inactive

How did Cc1ccc(-c2oc3ccccc3c(=O)c2OC(=O)CN2C(=O)c3ccccc3C2=O)cc1 do in these assays?
MITF primary: inactive; FBW7 activator: inactive; TEAD-YAP inh: inactive; GPR151 ag: 11.2; GPR151 confirm: inactive; GPR119 counter: inactive

Results for CCCCCC(=O)N/N=C/c1ccc([N+](=O)[O-])cc1 ?
MITF primary: inactive; FBW7 activator: inactive; TEAD-YAP inh: inactive; GPR151 ag: inactive

Results for O=C(COc1ccccc1)NC(=S)Nc1ccccn1 ?
MITF primary: inactive; FBW7 activator: inactive; TEAD-YAP inh: inactive; GPR151 ag: 6.6; GPR151 confirm: inactive; GPR119 counter: inactive

What do the screens show for `OC(COc1ccccc1CN1CCCC1)CN1CCc2ccccc2C1` (centres undefined)?
MITF primary: inactive; FBW7 activator: inactive; TEAD-YAP inh: inactive; GPR151 ag: 8.9; GPR151 confirm: inactive; GPR119 counter: inactive

Results for O=S(=O)(c1ccc(N2CCCC(C(F)(F)F)C2)nc1)N1CCCC1 (centres undefined) ?
MITF primary: inactive; FBW7 activator: inactive; TEAD-YAP inh: inactive; GPR151 ag: 5.8; GPR151 confirm: inactive; GPR119 counter: inactive

How did O=C(Nc1nc2ncccc2cc1-c1ccccc1)c1cccs1 do in these assays?
MITF primary: inactive; FBW7 activator: inactive; TEAD-YAP inh: inactive; GPR151 ag: inactive

What do the screens show for `CCCCCCc1c(C)c2ccc(OC(C)C(=O)OC)cc2oc1=O` (centres undefined)?
MITF primary: inactive; FBW7 activator: inactive; TEAD-YAP inh: inactive; GPR151 ag: 5.7; GPR151 confirm: inactive; GPR119 counter: inactive

Results for COc1cccc(-c2cnc(NCc3ccc(F)cc3)n2C)c1 ?
MITF primary: inactive; FBW7 activator: inactive; TEAD-YAP inh: inactive; GPR151 ag: inactive

Results for COc1ccc(OC)c(N=c2ssnc2Cl)c1 ?
MITF primary: inactive; FBW7 activator: inactive; TEAD-YAP inh: inactive; GPR151 ag: 6.0; GPR151 confirm: inactive; GPR119 counter: inactive

What do the screens show for `CC(=O)N1N=C(c2ccc(O)cc2)CC1c1ccco1` (centres undefined)?
MITF primary: inactive; FBW7 activator: inactive; TEAD-YAP inh: inactive; GPR151 ag: inactive

What do the screens show for `O=C(Nc1ccc(Cl)cc1)C1c2cccc[n+]2CC(=O)N1c1ccc(O)cc1` (centres undefined)?
MITF primary: inactive; FBW7 activator: inactive; TEAD-YAP inh: inactive; GPR151 ag: inactive

How did CCCc1ccc(C(=O)/C=C/N(C)C)cc1 do in these assays?
MITF primary: inactive; FBW7 activator: inactive; TEAD-YAP inh: inactive; GPR151 ag: 5.7; GPR151 confirm: inactive; GPR119 counter: inactive

What do the screens show for `COc1ccc(S(=O)(=O)N2CCCC(C(=O)Nc3c4c(nn3C)CCC4)C2)cc1` (centres undefined)?
MITF primary: inactive; FBW7 activator: inactive; TEAD-YAP inh: inactive; GPR151 ag: inactive

Results for CC(=O)N1CC(C)Sc2cc(S(=O)(=O)NCc3ccccn3)ccc21 (centres undefined) ?
MITF primary: inactive; FBW7 activator: inactive; TEAD-YAP inh: inactive; GPR151 ag: inactive

What do the screens show for `N/C(=N\N=C\c1ccccc1F)SC1CC(=O)N(c2cccc([N+](=O)[O-])c2)C1=O` (centres undefined)?
MITF primary: inactive; FBW7 activator: inactive; TEAD-YAP inh: inactive; GPR151 ag: inactive

How did COc1cc(C(=O)O/N=C(\N)c2ccc(Br)cc2)cc(OC)c1OC do in these assays?
MITF primary: inactive; FBW7 activator: inactive; TEAD-YAP inh: inactive; GPR151 ag: 6.6; GPR151 confirm: inactive; GPR119 counter: inactive

What do the screens show for `O=C(N/N=C/c1ccc2cccc(O)c2n1)c1ccccc1`?
MITF primary: inactive; FBW7 activator: inactive; TEAD-YAP inh: inactive; GPR151 ag: inactive

Screening data deposited in PubChem by The Scripps Research Institute Molecular Screening Center.
